# Assay results taken from ChEMBL document CHEMBL4888484, “Replenishing the malaria drug discovery pipeline: Screening and hit evaluation of the MMV Hit Generation Library 1 (HGL1) against asexual blood stage Plasmodium falciparum ,using a nano luciferase reporter read-out” (2022).
# About 420 (8.8%) of roughly 4,800 compounds showed an effect of 50% or more. This excerpt belongs to a sample that is enriched for strong results.
# Test system: Plasmodium falciparum
# Assay: Confirmatory screen in NF54 nanoGlo assay, in single point, at 2uM, 72h
# Type: functional, Erythrocyte
# Conditions: timepoint 72 hour
row,SMILES,% Inhibition [%]
1,Cc1nnc(O)c(CNC(=O)COC2CCCC(C)C2)c1C (stereo not drawn),-7
2,CCN(CC)c1ncnc(N(C)Cc2ccccc2)c1N,2
3,CN(C)Cc1cn(C[C@H]2C[C@@H](NC(=O)Nc3ccc4c(c3)OCCO4)[C@H](O)[C@@H]2O)nn1,0
4,COc1ccc(-c2cc(C[C@H]3CNCC[C@H]3CC(=O)Nc3ccccc3)no2)cc1,-7
5,O=C(CCc1nc(CN2CCN(S(=O)(=O)c3ccc(F)cc3)CC2)no1)N1CCCC1,-4
6,CC1CC(C)CC2(C1)NC(=O)N(CCC1OCCO1)C2=O (stereo not drawn),-1
7,CNc1nc(Nc2ccc3c(c2)OCCO3)nc2ccccc12,95
8,Cc1cc(N2C[C@H]3CC[C@@H](C2)[C@H]3N(C)C)nc(Nc2cccc(O)c2)n1,44
9,CCCc1noc([C@H](C)OC(=O)c2cc[nH]n2)n1,-7
10,CN(Cc1ccc(F)c(F)c1)S(=O)(=O)C[C@H]1CCN(C(=O)OCc2ccccc2)C1,-10
11,COC1CCCC1NC(=O)Nc1ncc(Br)cc1C (stereo not drawn),74
12,Cc1cc(C)n(S(=O)(=O)c2ccc3c(c2)OCCO3)n1,-3
13,CC(C)CNC(=O)N1CCCC[C@H]1c1noc(COc2ccc(F)cc2)n1,-9
14,c1csc(-c2noc(Cc3c[nH]c4ccccc34)n2)c1,21
15,COc1ccc2[nH]c3c(c2c1)CCN(C(=O)c1ccc(C)c(C)c1)[C@@H]3c1ccccc1OC,84
16,CCC(=O)Nc1nc2ccc(NS(=O)(=O)Cc3ccccc3)cc2s1,-5
17,CC(C)CCn1nnnc1[C@]1(N(C)C)CCCN(C(=O)c2cccn2C)C1,88
18,CC(C)(C)OC(=O)NC1CCN(c2ncc(C(=O)NCc3ccc(F)c(Cl)c3)c(N)n2)CC1,-17
19,CCOc1cc(N2CCOCC2)c(OCC)cc1NC(=O)c1ccc(C)c(NC(=O)c2ccco2)c1,22
20,CNC(=O)[C@@H](NC(=O)CNC(=O)c1ccc(Cl)cc1)C(C)(C)C,-11
21,CCCC[C@H](Oc1ccc(C(C)(C)CC)cc1C(C)(C)CC)C(=O)Nc1ccc(NC(=O)C(F)(F)C(F)(F)C(F)(F)F)c(O)c1,30
22,Cc1oc(=S)n2c1C[C@@H](c1ccccc1)N(Cc1ccccc1)C2,-15
23,COc1ccc(S(=O)(=O)N2CCN(C(=O)N(C)C)[C@@H]2c2ccccc2)cc1,0
24,Cc1ccc(S(=O)(=O)N2CCN(C(=O)N3CCOCC3)[C@@H]2C)cc1,-8
25,Cc1nc(Nc2ccc(F)cc2)nc2c1ncn2-c1ccc(F)cc1,-18
26,Cc1cc(-c2nnc3n2CC(C)(C)CC3)c(C)o1,2
27,OCCNCc1c(Cl)cccc1Cl,-1

row,SMILES,% Inhibition [%]
1,O=C1CN(C(=O)Cc2c(F)cccc2Cl)C2(CCCC2)CN1,-11
2,C[C@@H](CCc1ccccc1)NC(=O)c1cnn2c3c(cnc12)CCCC3,-8
3,Cc1ccc(-c2n[nH]c(NC(=O)Nc3ccc(F)c(S(=O)(=O)NC4CC4)c3)c2C)o1,-9
4,COc1cc(CNCc2cccs2)ccc1OCc1ccccc1C,-7
5,Oc1cc(-c2ccc(F)cc2)nn1-c1nc2ccccc2[nH]1,-9
6,Cc1ccc(N2CCCC2)c(C(=O)N2CCN(Cc3c(C)nc4cc(C)ccn34)CC2)c1,3
7,Cc1ccc(-n2nc(N3CCN(C(=O)Cc4ccc(F)cc4)CC3)ccc2=O)cc1,4
8,CCn1cc(Br)c(=O)c(NC(=O)[C@H]2CCCOC2)c1,-7
9,Cc1nn(C)c(C)c1OCc1nnc(C2CCC2)n1C,-14
10,COc1ccc(-c2nccn3cc(C(=O)NCCN(C)C4CCCCC4)nc23)cc1,6
11,Cc1cc(C)nc(-n2nc(-c3ccc(Cl)cc3)c3c2NC(=O)C[C@@H]3c2ccc3c(c2)OCO3)n1,-7
12,O=C(N1CCCN(c2nc3ccccc3nc2-c2ccccc2)CC1)C(Cl)(Cl)Cl,46
13,CC[C@](C)(NCCc1c[nH]c2ccccc12)c1nnnn1CCOC,-2
14,O=C(O)[C@H]1CC(=O)N(c2ccc3nc(-c4cccc(F)c4)oc3c2)C1,-6
15,O=C(NC1CCCCC1)c1cc2c(Cl)ccc3c2n1CCO3,-10
16,CCc1cccc(NC(=O)Cn2ccc3ccc(-c4nnc(C)o4)cc32)c1,81
17,COc1ccc2c(c1)OC13CCN(C)CC1C2C(C(=O)c1ccccc1OC)C(=O)N3 (stereo not drawn),57
18,c1nc2nc[nH]c(NC3CCCCC3)c-2n1,10
19,CC(=O)N1CCCN(S(=O)(=O)Cc2ccccc2Cl)CCNC(=O)[C@@H]2CCC[C@@H]21,0
20,O=C(N[C@@H](Cn1nccn1)c1ccccc1)c1cc(Br)ccc1Cl,65
21,Cc1ccc(NC(=O)c2c(C)nc3sc(C(=O)NCc4ccccc4)c(N)c3c2-c2cccs2)c(C)c1,2
22,O=C(Nc1cnc(-n2ccnc2)nc1)C(c1ccccc1)c1ccccc1,36
23,O=c1c2ccccc2nc2cc(-c3ccc(O)cc3)c(-c3ccccc3)nn12,53
24,Cc1ccc(Cn2ccn3nc(-c4ccc5c(c4)OCO5)cc3c2=O)cc1C,-9
25,Cc1ccc(-c2noc(CCC(=O)NC[C@H]3CCCO3)n2)c(=O)n1C(C)C,-1
26,Cc1ccc(NC(=O)c2c(C)nc3sc(C(=O)NCc4ccccc4)c(N)c3c2-c2ccccc2Cl)c(C)c1,77
